Results published in PubChem BioAssay (NCATS).
Inconclusive results are not listed. The source made the active and inactive calls. Unless noted, calls follow the shape of the full dose curve.

Assays:
[1] = qHTS for Inhibitors of the Functional Ribonucleoprotein Complex (vRNP) of Lassa (LASV) Arenavirus: LASV Primary Screen - GLuc reporter signal (AID 1347082; calls by dose curve; tested in HEK293 reporter line; also: nearly all actives have a fitted effect of over 60% in size)
[2] = qHTS for Inhibitors of the Functional Ribonucleoprotein Complex (vRNP) of Lassa (LASV) Arenavirus: Viability assay - alamar blue signal for LASV Primary Screen (AID 1347083; calls by dose curve; tested in HEK293 reporter line; also: nearly all actives have a fitted effect of over 80% in size)
[3] = qHTS for Inhibitors of the Functional Ribonucleoprotein Complex (vRNP) of Lymphocytic Choriomeningitis Arenaviruses (LCMV): Viability assay - alamar blue signal for LCMV Primary Screen (AID 1347085; calls by dose curve; tested in HEK293 reporter line; also: nearly all actives have a fitted effect of over 80% in size)
[4] = target: Nucleoprotein (Lymphocytic choriomeningitis virus (strain Armstrong)) (UniProt P09992); assay: qHTS for Inhibitors of the Functional Ribonucleoprotein Complex (vRNP) of Lymphocytic Choriomeningitis Arenaviruses (LCMV): LCMV Primary Screen - GLuc reporter signal (AID 1347086); also: nearly all actives have a fitted effect of over 70% in size
Sequence of Nucleoprotein (Lymphocytic choriomeningitis virus (strain Armstrong)) (P09992 whole entry, looked up): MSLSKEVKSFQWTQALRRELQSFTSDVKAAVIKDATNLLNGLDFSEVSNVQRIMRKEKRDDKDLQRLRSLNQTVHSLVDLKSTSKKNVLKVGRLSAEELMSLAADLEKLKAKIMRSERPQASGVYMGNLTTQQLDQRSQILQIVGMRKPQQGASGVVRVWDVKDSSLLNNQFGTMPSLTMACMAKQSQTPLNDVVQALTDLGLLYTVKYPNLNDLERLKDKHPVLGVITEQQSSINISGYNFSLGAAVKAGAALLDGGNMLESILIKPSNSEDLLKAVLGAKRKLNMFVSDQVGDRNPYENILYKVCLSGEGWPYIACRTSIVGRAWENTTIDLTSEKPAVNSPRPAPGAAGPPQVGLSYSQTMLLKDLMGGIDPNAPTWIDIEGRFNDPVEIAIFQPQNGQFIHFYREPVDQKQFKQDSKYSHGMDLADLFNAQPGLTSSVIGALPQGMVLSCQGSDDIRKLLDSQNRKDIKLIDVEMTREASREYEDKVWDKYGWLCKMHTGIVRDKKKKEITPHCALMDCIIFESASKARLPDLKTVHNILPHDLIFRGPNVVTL

[5] = Cytotoxicity counterscreen for inhibitors of SARS-CoV-2 cell entry (AID 1645845); also: nearly all actives have a fitted effect of over 50% in size
Outline: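 After a 15 min room-temperature ATPLite 1step step, luminescence reflected ATP remaining in HEK293-ACE2 cells exposed to compound for 1 h plus 48 h at 37 C, with percent activity set by cell and no-cell controls.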

CRL-7250 = normal cell line; assay: qHTS assay to identify novel small-molecules to repurpose for Merkel cell carcinoma treatment (AID 1296009; active = well fitted curve in the direction sought with a large enough effect; an effect the other way counts as inactive or inconclusive; also: nearly all actives have a fitted effect of over 60% in size); conditions: MCC and control cell lines, CellTiter-Glo viability, 72 h; series mostly up to 92 µM
Outline: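 Viability readout: ATP luminescence (CellTiter-Glo) after 72 hr drug exposure at 37 degree celsius. Dose-response format was 8 points for NPC and 11 points for MIPE; data normalized to in-plate controls.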

[6] = Confirmatory qHTS for VERO E6 Cytotoxicity Assay: Counterscreen for SARS-CoV-2 CPE Assay (AID 1508605); also: nearly all actives have a fitted effect of over 60% in size
[7] = Confirmatory qHTS for activators (rescue) of SARS-CoV-2 Cytopathic Effect (CPE) (AID 1508606); also: nearly all actives have a fitted effect of over 70% in size
[8] = Primary qHTS to identify inhibitors of SARS-CoV-2 cell entry (AID 1645846); conditions: activity change, negative = inhibition: at 57.1 µM (top of the series) unless noted; also: nearly all actives have a fitted effect of over 45% in size
Outline: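 Entry measured by luciferase signal 48 h after adding SARS-CoV-2-S pseudotyped MLV particles to HEK293-ACE2 cells preincubated 1 h with compounds. Normalisation: bald particles and spike particles.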

[9] = qHTS profiling of the MIPE4 collection as inhibitors of Plasmodium falciparum (3D7) proliferation (AID 743344; call rule not given here); conditions: P. falciparum 3D7 in erythrocytes, SYBR Green DNA fluorescence, 72 h; at 28.5 µM (top of the series) unless noted
Outline: (§1)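 Parasite DNA was quantified by SYBR Green I fluorescence (ex 485, em 535 nm) after overnight lysis in saponin/Triton buffer at room temperature. Cultures at 0.3% parasitemia and 2.5% hematocrit were first exposed to compound for 72 h at 37 C; signals were normalised to artemisinin (0.29 uM) and vehicle wells.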

[10] = qHTS profiling of the MIPE4 collection as inhibitors of Plasmodium falciparum (DD2) proliferation (AID 743345; call rule not given here); conditions: P. falciparum Dd2 in erythrocytes, SYBR Green DNA, 72 h; at 28.5 µM (top of the series) unless noted
Outline: as §1

[11] = qHTS profiling of the MIPE4 collection as inhibitors of Plasmodium falciparum (DD2) proliferation (Rep 2) (AID 743346; call rule not given here); conditions: P. falciparum Dd2 in erythrocytes, SYBR Green DNA, 72 h; at 28.5 µM (top of the series) unless noted
Outline: as §1

[12] = Primary qHTS for Huh7 cytotoxicity: counterscreen for inhibitors of MERS-S pseudotyped particle cell entry (AID 1479147); conditions: outcome: dose series up to 57.1 µM unless noted
[13] = Primary qHTS for inhibitors of MERS-S pseudo-typed particle cell entry (AID 1479149); also: nearly all actives have a fitted effect of over 60% in size
[14] = Primary qHTS for Vero E6 cytotoxicity: counterscreen for inhibitors of SARS-S pseudo-typed particle cell entry (AID 1479150); conditions: outcome: dose series up to 57.1 µM unless noted
[15] = qHTS profiling of the MIPE4 collection as inhibitors of Plasmodium falciparum (HB3) proliferation (AID 743347; call rule not given here); conditions: P. falciparum HB3 in erythrocytes, SYBR Green DNA, 72 h; at 28.5 µM (top of the series) unless noted
Outline: as §1

[16] = Primary qHTS for inhibitors of SARS-S pseudo-typed particle cell entry (AID 1479145); also: nearly all actives have a fitted effect of over 45% in size
[17] = target: Alpha-galactosidase (Coffea arabica) (UniProt Q42656); assay: Counterscreen for Glucocerebrosidase Inhibitors: qHTS Assay for Coffee Bean alpha-Galactosidase at pH 4.5 (AID 957; active = well fitted curve in the direction sought with a large enough effect; an effect the other way counts as inactive or inconclusive)
Sequence of Alpha-galactosidase (Coffea arabica) (Q42656 whole entry, looked up): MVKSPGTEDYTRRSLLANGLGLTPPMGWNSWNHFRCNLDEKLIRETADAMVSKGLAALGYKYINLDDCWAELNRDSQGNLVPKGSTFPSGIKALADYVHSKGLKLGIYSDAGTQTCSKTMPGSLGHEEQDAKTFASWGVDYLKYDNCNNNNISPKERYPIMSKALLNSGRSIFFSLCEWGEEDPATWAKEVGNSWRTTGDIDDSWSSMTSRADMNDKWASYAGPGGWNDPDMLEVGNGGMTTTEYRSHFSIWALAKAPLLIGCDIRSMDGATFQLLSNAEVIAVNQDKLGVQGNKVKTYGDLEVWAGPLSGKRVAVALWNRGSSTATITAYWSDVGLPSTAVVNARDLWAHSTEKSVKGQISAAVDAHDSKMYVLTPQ
Outline: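 Fluorogenic qHTS at pH 4.5 (citrate buffer with Tween-20): 2 nM enzyme, 80 uM 4-MU-alpha-galactoside substrate, compound titrated 0.7 nM to 77 uM, 20 min room temperature. Glycine/NaOH stop; 4-MU read Ex 365/Em 440; Hill-equation AC50 against no-enzyme and enzyme controls.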

[18] = target: Alpha-galactosidase (Coffea arabica) (UniProt Q42656); assay: Counterscreen for Glucocerebrosidase Inhibitors: qHTS Assay for Coffee Bean alpha-Galactosidase at pH 5.9 (AID 998; active = well fitted curve in the direction sought with a large enough effect; an effect the other way counts as inactive or inconclusive)
Outline: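 In 50 mM citric acid pH 5.9 with 0.005% Tween-20, coffee bean enzyme hydrolyses 80 uM 4-MU alpha-D-galactopyranoside over 20 min at RT. Activity is normalized to controls; AC50 comes from Hill-modelled concentration-response data.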

[19] = Validation screen for inhibitors of Lassa infection (AID 463096)
[20] = Inducers of the Endoplasmic Reticulum Stress Response (ERSR) in human glioma: Validation (AID 504836; active = well fitted curve in the direction sought with a large enough effect; an effect the other way counts as inactive or inconclusive)
Outline: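 Stably transfected U87-MG human glioma cells carrying a GRP78-based luminescent sensor were seeded at 1000 cells/well, pin-dosed with compounds and incubated 16 h. Luciferase reagent was then added, and end-point luminescence was read after 10 min at room temperature.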

[21] = target: Nuclear receptor subfamily 1 group I member 3 (Homo sapiens) (UniProt Q14994); assay: Primary qHTS for antagonist of constitutive androstane receptor (CAR) against the NCATS DSHEA and TCM libraries (AID 1794836; active = well fitted curve in the direction sought with a large enough effect; an effect the other way counts as inactive or inconclusive)
Sequence of Nuclear receptor subfamily 1 group I member 3 (Homo sapiens) (Q14994 whole entry, looked up): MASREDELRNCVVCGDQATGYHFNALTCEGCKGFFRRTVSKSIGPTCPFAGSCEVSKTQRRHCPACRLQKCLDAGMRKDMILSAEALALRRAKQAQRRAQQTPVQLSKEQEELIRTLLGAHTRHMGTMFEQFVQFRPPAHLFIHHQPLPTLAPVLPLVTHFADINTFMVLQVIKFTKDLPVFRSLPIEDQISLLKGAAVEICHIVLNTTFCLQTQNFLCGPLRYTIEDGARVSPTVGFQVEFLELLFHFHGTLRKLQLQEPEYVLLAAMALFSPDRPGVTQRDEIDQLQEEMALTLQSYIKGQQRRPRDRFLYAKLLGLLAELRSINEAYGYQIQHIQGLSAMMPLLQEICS
Outline: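 HepG2 cells stably carrying hCAR and a CYP2B6 luciferase reporter (2,500 cells/well) attached for 5 h, then received compounds with 48 uM CITCO for 24 h at 37C. ONE-Glo luminescence read antagonism; CellTiter-Fluor (405/540 nm) gave viability.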

c1ccc(CNc2nc(N3CCOc4ccccc43)nc3c2CCCC3)cc1
inactive: Potency [1] | Potency [2] | Potency [3] | Potency [4] | Potency [5] | Potency (CRL-7250)

CCCCCCCCCCCCc1ccc(S(=O)(=O)Nc2nncs2)cc1
-14.7%: activity change, negative = inhibition [8]
inactive: Potency [1] | Potency [2] | Potency [3] | Potency [4] | Potency [6] | Potency [7] | Potency [5] | Potency (CRL-7250)

COc1ccc(C2(C#N)CCC(C(=O)O)CC2)cc1OC1CCCC1 (centres undefined)
-18.7%: activity change, negative = inhibition [8]
inactive: Potency [1] | Potency [2] | Potency [3] | Potency [4] | outcome [12] | Potency [13] | outcome [14] | Potency [8] | Potency (CRL-7250)
101%: parasite growth remaining, % of DMSO control (lower = more inhibition) [10]
88.4%: parasite growth, % of control (lower = inhibition) [11]
91.7%: parasite growth, % of DMSO control [9]

Cc1ccccc1C(C(=O)NC1CCCCC1)N(C(=O)Cn1ccnc1C)c1cccc(F)c1 (centres undefined)
inactive: Potency [1] | Potency [2] | Potency [3] | Potency [4] | Potency [5] | Potency (CRL-7250)

O=C(O)[C@H](CC(=O)N1C[C@@H]2CCCC[C@H]2C1)Cc1ccccc1
inactive: Potency [1] | Potency [2] | Potency [3] | Potency [4] | Potency (CRL-7250)

CN1c2cc(O)c(N=NC(N)=O)cc2CC1S(=O)(=O)O (centres undefined)
54.6%: growth, % of control [15]
64.1%: parasite growth remaining, % of DMSO control (lower = more inhibition) [10]
37.8%: parasite growth, % of DMSO control [9]
inactive: Potency [1] | Potency [2] | Potency [3] | Potency [4] | Potency [16] | outcome [12] | Potency [13] | outcome [14] | Potency [5] | Potency (CRL-7250)
4.67%: activity change, negative = inhibition [8]

CNC(=O)c1ccc(-c2cnc3ncc(Cc4ccc5ncccc5c4)n3n2)cc1F
inactive: Potency [1] | Potency [2] | Potency [3] | Potency [4] | Potency [5] | Potency (CRL-7250)

OC[C@H]1O[C@@H](Oc2cc(O)cc(C=Cc3ccc(O)cc3)c2)[C@H](O)[C@@H](O)[C@H]1O
inactive: Potency [1] | Potency [2] | Potency [3] | Potency [4] | Potency (CRL-7250)

C[C@@H]1C(=O)O[C@H]2CC34[C@H]5C[C@@H](C(C)(C)C)C36[C@H](OC(=O)[C@@H]6O)O[C@@]4(C(=O)O5)[C@]21O (some centres undefined)
77.1%: parasite growth, % of DMSO control [9]
102%: growth, % of control [15]
91.1%: parasite growth, % of control (lower = inhibition) [11]
inactive: Potency [1] | Potency [2] | Potency [3] | Potency [4] | Potency [5] | Potency [8] | Potency (CRL-7250)

CC(C)N(CC[C@H](c1ccccc1)c1cc(CO)ccc1O)C(C)C
inactive: Potency [1] | Potency [2] | Potency [3] | Potency [4] | Potency (CRL-7250)
83.7%: parasite growth remaining, % of DMSO control (lower = more inhibition) [10]
81.5%: parasite growth, % of DMSO control [9]

Cc1ccccc1C(C(=O)NC1CCCCC1)N(C(=O)CNc1ccc(C#N)cc1)c1cccc(F)c1 (centres undefined)
inactive: Potency [1] | Potency [2] | Potency [3] | Potency [4] | Potency [5] | Potency (CRL-7250)
1.58%: activity change, negative = inhibition [8]

COc1ccccc1N1CCN(CCN(C(=O)C2CCCCC2)c2ccccn2)CC1
inactive: outcome [17] | outcome [18] | Potency [19] | outcome [20] | Potency [1] | Potency [2] | Potency [3] | Potency [4] | Potency (CRL-7250)

COc1cc(O)c2c(c1)C(=O)c1cc(C)cc(O)c1C2=O
inactive: Potency [1] | Potency [2] | Potency [3] | Potency [4] | Potency [21] | Potency (CRL-7250)

O=C(c1cncc(Br)c1)N1CCC(N2CCCC2)CC1
inactive: Potency [1] | Potency [2] | Potency [3] | Potency [4] | Potency [5] | Potency [8] | Potency (CRL-7250)

CC1CCN(c2cc(N3CCN(C)CC3)ccc2NC(=O)c2cc(C#N)c[nH]2)CC1
inactive: Potency [1] | Potency [2] | Potency [3] | Potency [4] | Potency [5] | Potency (CRL-7250)
-17.8%: activity change, negative = inhibition [8]

CC(Cc1ccc(O)c(O)c1)(NN)C(=O)O (centres undefined)
-34.1%: activity change, negative = inhibition [8]
inactive: Potency [1] | Potency [2] | Potency [3] | Potency [4] | Potency [5] | Potency (CRL-7250)
